As usually defined, the AC50 is the concentration giving half of the maximal activity seen.

The values below come from PubChem BioAssay (EPA / NIEHS).

A short description of test [1]: CCTE_Shafer_MEA_acute_burst_percentage_mean: CCTE's Neural Acute Assay for Percentage of Spikes in a Burst, Shafer Lab (AID 2284017).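 For AC50: curve fitted for loss of signal so potency reflects decreased burst percentage.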 Summed up: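 Primary rat cortical neurons on 48-well MEA plates, treated on DIV 13 or 15 at 0.03-40 uM. Spikes detected at 8x rms noise at 37C; percent change from 40-min baseline to 40-min post-dose recording, fitted versus DMSO.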

Test [2] is described as follows: CCTE_Shafer_MEA_acute_burst_percentage_std: CCTE's Neural Acute Assay for Standard Deviation of Burst Percentage, Shafer Lab (AID 2284018).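 Note: fitted in the negative direction so actives lower burst percentage SD.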 In outline:
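Rat primary cortical neurons on 48-well MEAs, DIV 13 or 15, 37 C. 40-min baseline then 40-min recording with compound (0.03-40 uM); well-level SD of per-electrode burst spike percentage, expressed as percent change from baseline.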

Test [3] in a line: CCTE_Shafer_MEA_acute_per_network_burst_spike_number_mean: CCTE's Neural Acute Assay for Average Number of Spikes in a Network Burst, Shafer Lab (AID 2284019).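 For AC50: curve fitted for loss of signal so actives reduce spikes per network burst.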 Summed up: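 Rat cortical cultures, DIV 13/15; spike threshold 8x rms noise, 300-5000 Hz band-pass, 12.5 kHz sampling; wells need >/= 10 active electrodes. Compound 0.03-40 uM, 40 min, 37 C; % change vs own baseline, DMSO negative control.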

Test [4] can be described thus: CCTE_Shafer_MEA_acute_per_network_burst_spike_number_std: CCTE's Neural Acute Assay for Standard Deviation of Number of Spikes in a Network Burst, Shafer Lab (AID 2284020).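 Note: fitted for decrease in spike-number SD versus DMSO so actives lower it.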 In outline:
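Rat cortical cultures, DIV 13/15, 37 C; 20-min stabilisation, 40-min baseline, compound 0.03-40 uM, 40-min re-record. Spikes detected at 8x rms noise (300-5000 Hz band-pass). Readout: % change from baseline in per-burst spike-number SD.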

A short description of test [5]: CCTE_Shafer_MEA_acute_per_network_burst_electrodes_number_mean: CCTE's Neural Acute Assay for Mean Number of Electrodes in a Network Burst, Shafer Lab (AID 2284021).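 Note: curves fitted for decreases only so hits reduce electrodes per burst.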 In outline: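 Cultures of rat cortex neurons were exposed on DIV 13 or 15 to compounds at 0.03-40 uM in at least three wells each. Activity over 40 min before and 40 min after exposure at 37 C gave the percent change in electrodes per network burst.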

Test [6] is described as follows: CCTE_Shafer_MEA_acute_network_burst_percentage: CCTE's Neural Acute Assay for Percentage of Network Bursts, Shafer Lab (AID 2284022).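 For outcome: rat primary cortical neuron networks on multiwell MEA recorded 40 min.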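 Note: curves fitted for loss so actives lower network burst percentage.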 In outline: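 Cortical neurons from rat were grown over microelectrode arrays and used on day 13 or 15 in vitro. Wells with at least 10 active electrodes received test chemical at 0.03-40 uM. Activity during 40 min of exposure was compared with the preceding 40-min baseline.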

A short description of test [7]: CCTE_Shafer_MEA_acute_cross_correlation_area: CCTE's Neural Acute Assay for Area of Cross Correlation, Shafer Lab (AID 2284024).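 Note: area under pooled inter-electrode spike cross-correlation near zero lag as percent change from own baseline; curves fitted for loss of cross-correlation area so actives lower synchrony.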 Summed up:
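Acute exposure of mature rat cortical networks (day 13 or 15 post-plating) to 0.03-40 uM compound. Spontaneous spiking on MEA, 40 min pre- and post-dose at 37 C.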

Test [8] is described as follows: CCTE_Shafer_MEA_acute_synchrony_index: CCTE's Neural Acute Assay for Synchrony, Shafer Lab (AID 2284027).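 Note: network synchrony index of spontaneous spiking in primary rat cortical neurons on MEAs; fitted for loss of signal so actives lower synchrony relative to DMSO.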 In outline: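 Acute exposure of rat primary cortical neurons (DIV 13 or 15) at 0.03-40 uM. Synchrony index, 40 min before vs after, as % change relative to DMSO control.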
The nature of test [9]: CCTE_Shafer_MEA_dev_firing_rate_mean: CCTE's Neural Network Formation Assay for Mean Firing Rate, Shafer Lab (AID 2284031). In outline:
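Extracellular spike frequency, AUC over DIV 5–12 recordings, in rat cortical neuron MEA cultures dosed from plating; loss direction vs DMSO.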

A short description of test [10]: CCTE_Shafer_MEA_dev_per_burst_spike_percent: CCTE's Neural Network Formation Assay for Percent of Spikes in a Burst, Shafer Lab (AID 2284032).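 For AC50: fitted as a decrease in burst spike percentage below DMSO baseline.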 Summed up: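 Value is trapezoidal AUC over recordings on days 5, 7, 9 and 12 of the well-mean fraction of spikes falling in single-electrode bursts; rat cortical cultures exposed continuously from plating, treatment renewed DIV 5 and 9, fitted downward against DMSO.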

A short description of test [11]: CCTE_Shafer_MEA_dev_active_electrodes_number: CCTE's Neural Network Formation Assay for Number of Active Electrodes, Shafer Lab (AID 2284040; active = hit-call score of the fitted dose curve at least 0.9, where 1 is the maximum;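 for AC50: potency for loss of active electrodes versus DMSO so lower counts are hits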). Summed up: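 Developing rat cortical networks on MEAs, exposed DIV 0–12. Value is the AUC of active-electrode counts (≥5 spikes/min) from days 5, 7, 9, 12, relative to DMSO.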
A short description of test [12]: CCTE_Shafer_MEA_dev_burst_rate: CCTE's Neural Network Formation Assay for Burst Rate, Shafer Lab (AID 2284042). In outline: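 Primary rat cortical neurons on PEI-coated 48-well MEA plates (laminin added with cells at plating) (16 electrodes/well), exposed from plating to day 12, dosing renewed at DIV 5 and 9. Burst rate averaged over active electrodes, recorded DIV 5, 7, 9, 12, summarized as AUC; loss versus DMSO.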

Test [13] can be described thus: CCTE_Shafer_MEA_dev_bursting_electrodes_number: CCTE's Neural Network Formation Assay for Number of Bursting Electrodes, Shafer Lab (AID 2284043; active = hit-call score of the fitted dose curve at least 0.9, where 1 is the maximum;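 for AC50: potency is for loss of bursting electrodes relative to DMSO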). In outline:
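Rat cortical primary neurons, 48-well MEA, 16 electrodes/well; dosing DIV 0–12, re-dosed with full media change DIV 5, 9. Recordings DIV 5/7/9/12, AxIS adaptive spike detector; bursting electrode = ≥1 burst/2 min. AUC across days; loss of signal vs DMSO.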

Test [14] is described as follows: CCTE_Deisenroth_AIME_96WELL_CTox_Active: Cytotoxicity Assessment (CTOX) in CCTE's 96-well Estrogen Receptor Transactivation Assay with AIME metabolic competence (metabolism positive), Deisenroth Lab (AID 2284028; active = hit-call score of the fitted dose curve at least 0.9, where 1 is the maximum). Summed up: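 Cytotoxicity in VM7Luc4E2 breast cells after 24 h exposure to medium from a 2 h metabolic pre-incubation with induced rat hepatic S9 in alginate microspheres; fluorescent live-cell protease readout, 10-point series 0.002–200 uM, n=4.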

The nature of test [15]: CCTE_Deisenroth_AIME_96WELL_CTox_Inactive: Cytotoxicity Assessment (CTOX) in CCTE's 96-well Estrogen Receptor Transactivation Assay without AIME metabolic competence (metabolism negative), Deisenroth Lab (AID 2284029; active = hit-call score of the fitted dose curve at least 0.9, where 1 is the maximum). In outline: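 Cytotoxicity in VM7Luc4E2 breast cells was scored as loss of fluorescent signal from a live-cell protease substrate 24 h after exposure, using bidirectional curve fitting. Test media came from a 2 h metabolism-negative pre-incubation (alginate-water, no hepatic S9) of compounds at 0.002-200 uM, with at least four replicates.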

A short description of test [16]: CCTE_Deisenroth_AIME_384WELL_CTox_Active: Cytotoxicity Assessment (CTOX) in CCTE's 384-well Estrogen Receptor Transactivation Assay with AIME metabolic competence (metabolism positive), Deisenroth Lab (AID 2284037; active = hit-call score of the fitted dose curve at least 0.9, where 1 is the maximum;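 note: chemicals first conditioned 2 h by alginate-bound induced rat liver S9 before cells; activity means signal loss indicating cell death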). Summed up:
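Chemicals pre-incubated 2 hours with alginate-immobilised phenobarbital/beta-naphthoflavone-induced male Sprague Dawley rat liver S9, then conditioned medium applied 24 hour to VM7Luc4E2 cells. Viability by fluorogenic protease substrate; 10-point series 0.002 - 200 uM.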

Test [17] can be described thus: CCTE_Deisenroth_AIME_384WELL_CTox_Inactive: Cytotoxicity Assessment (CTOX) in CCTE's 384-well Estrogen Receptor Transactivation Assay without AIME metabolic competence (metabolism negative), Deisenroth Lab (AID 2284039; active = hit-call score of the fitted dose curve at least 0.9, where 1 is the maximum;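 note: cell viability via live-cell protease substrate cleaved to fluorescent probe; cells exposed 24 h to medium preincubated 2 h with alginate-water beads without S9; loss of fluorescence signal means loss of viability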). In outline:
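VM7Luc4E2 cells, metabolism-negative arm: test chemicals (0.002–200 uM, 10 points) pre-incubated 2 h with alginate-water microspheres, then medium transferred to cells for 24 h. Viability read as protease-substrate cleavage to fluorescent probe; loss-of-signal, bidirectional fitting.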

Test [18] addresses Estrogen receptor (Homo sapiens) (UniProt P03372). The experiment in a line: CCTE_Deisenroth_AIME_384WELL_LUC_Active: CCTE's 384-well Estrogen Receptor Transactivation Assay with AIME metabolic competence (ERTA luciferase; metabolism positive), Deisenroth Lab (AID 2284030; active = hit-call score of the fitted dose curve at least 0.9, where 1 is the maximum). In outline: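 In this metabolism-positive format, a 2-hour exposure to alginate-immobilized rat S9 precedes a 24 hour luciferase transactivation readout in VM7Luc4E2 cells. Dosing spans 10 concentrations from 0.002 to 200 uM.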

Test [19] has the same target. As to the kind of experiment: CCTE_Deisenroth_AIME_384WELL_LUC_Inactive: CCTE's 384-well Estrogen Receptor Transactivation Assay without AIME metabolic competence (ERTA luciferase; metabolism negative), Deisenroth Lab (AID 2284038; active = hit-call score of the fitted dose curve at least 0.9, where 1 is the maximum;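 note: hits raise estrogen receptor luciferase signal so potencies reflect agonists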). Summed up: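 Metabolism-negative mode: AIME lids stamped in alginate-water, no hepatic S9. 2 h chemical incubation → medium onto VM7Luc4E2 ERTA, 24 h. Readout luciferase luminescence; gain-of-signal fit vs 17beta-estradiol. Conc. 0.002 - 200 uM.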

Test [20] has the same target. As to the kind of experiment: CCTE_Deisenroth_AIME_384WELL_LUC_Shift: CCTE's 384-well Estrogen Receptor Transactivation Assay with AIME metabolic competence data shift (ERTA luciferase; difference in metabolism positive and negative), Deisenroth Lab (AID 2284041).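 Note: shift is response with S9 minus without S9 so positive means metabolism raised ER signal.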 Summed up: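 Chemicals (0.002–200 uM, 10 points) pre-incubated 2 h with alginate-encapsulated induced male Sprague Dawley rat liver S9 or S9-free, then medium applied 24 h to VM7Luc4E2 cells; luciferase. Endpoint is per-concentration difference, S9-positive minus negative.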

The structures appear in SMILES notation. Inconclusive results are not listed. Activity calls are given as the source filed them. Rule for the calls, unless noted: active = hit-call score of the fitted dose curve at least 0.9, where 1 is the maximum; inactive = score below 0.9.

Chain of Estrogen receptor (Homo sapiens) (P03372 whole entry, looked up): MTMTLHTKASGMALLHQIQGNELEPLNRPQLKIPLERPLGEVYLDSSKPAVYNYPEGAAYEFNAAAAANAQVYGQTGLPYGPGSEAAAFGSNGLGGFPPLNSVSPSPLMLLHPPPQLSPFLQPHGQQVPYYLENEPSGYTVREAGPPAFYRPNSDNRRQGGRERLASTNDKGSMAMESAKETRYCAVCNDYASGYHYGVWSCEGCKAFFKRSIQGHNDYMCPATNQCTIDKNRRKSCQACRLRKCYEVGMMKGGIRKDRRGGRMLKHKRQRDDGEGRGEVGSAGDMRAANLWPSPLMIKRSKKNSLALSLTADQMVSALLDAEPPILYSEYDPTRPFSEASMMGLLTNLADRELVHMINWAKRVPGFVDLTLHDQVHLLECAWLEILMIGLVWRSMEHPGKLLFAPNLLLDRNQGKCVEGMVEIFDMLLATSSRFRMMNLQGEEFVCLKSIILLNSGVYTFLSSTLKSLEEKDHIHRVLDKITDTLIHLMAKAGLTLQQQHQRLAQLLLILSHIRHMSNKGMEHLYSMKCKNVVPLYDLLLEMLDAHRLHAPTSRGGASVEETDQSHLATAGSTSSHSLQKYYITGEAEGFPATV

For the compound `CCC(C)(C)C(=O)O[C@H]1C[C@@H](C)C=C2C=C[C@H](C)[C@H](CC[C@@H]3C[C@@H](O)CC(=O)O3)[C@H]21`, the result in [1], in test [2], in test [3], in test [4], in [5] and in test [6] was inactive. In addition, the compound was classed as inactive in test [7], in [8], in [9] and in test [12]. In addition, the AC50 in [10] was 2.74 µM (active); in test [11], 0.801 µM (active); in test [13] it was 1.06 µM (active).
Take `Cn1c(=O)c2c(ncn2C)n(C)c1=O`: the compound was classed as inactive in test [1], in [3], in [4], in test [5], in test [6] and in test [7]. Moreover, the result in test [8], in [14], in [15], in test [9], in [10] and in test [16] was inactive. Moreover, the compound was classed as inactive in [17], in [11], in test [12] and in test [13]. The AC50 in [2] is 20 µM (active).
As to `Cc1[nH]cnc1C[C@H]1CCc2c(C)c3ccccc3n2C1=O`, the concentration at half-maximal activity (AC50) in [1] was 9 µM (active); in test [5], 17.8 µM (active); in test [6], 24.2 µM (active); in [8] it was 8.89 µM (active). Moreover, the outcome in [2], in test [3], in test [4] and in test [7] was inactive.
As to `On1ccccc1=S`, the outcome in test [1], in [2], in test [3], in test [4], in [5] and in [6] was inactive. Moreover, the call in [7], in test [8], in test [16] and in test [17] was inactive.
In the case of `Nc1ccc(Nc2ccccc2)cc1`, the AC50 in test [18] is 114 µM (active); in [17] it was 74.6 µM (active). Further, the result in test [16], in [19] and in test [20] was inactive.
For `CCCCCCc1ccc(O)cc1O`, the AC50 in [1] was 15 µM (active); in test [2], 27.8 µM (active); in test [3] it was 6.93 µM (active); in [4] it was 15.9 µM (active); in test [5], 8.5 µM (active); in test [8], 6.73 µM (active). Moreover, the AC50 was 104 µM (active) in test [16] and 162 µM (active) in test [17]. For the same compound, the call in test [6] and in test [7] was inactive.
Regarding `CC(C)=CCCC(C)=CC=O`, the call in [1], in [2], in test [3], in test [4], in [5] and in [6] was inactive. For the same compound, the call in [7] and in test [8] was inactive.
